tim23-1 inh – growth inhibitors of tim23-1 mutant yeast | S. cerevisiae tim23-1 growth, BacTiter-Glo luminescence, 24 h | inhibition, % at 20 µM | actives 1.3% (n = 330,000) | AID 463212;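 active = growth inhibition of the mutant yeast at or above 50%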;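 also: temperature-sensitive mutant grown at 25 °C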
PfHsp90 yeast 2 – inhibits growth of yeast expressing Plasmodium falciparum Hsp90. S. cerevisiae expressing PfHsp90, BacTiter-Glo ATP, 48 h; yeast lacking PDR1 and PDR3 efflux regulators. inhibition, % at 9.4 µM. actives 0.32% (n = 310,000). AID 504621;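 active = every replicate shows inhibition above about 80%, whatever the replicate mean, limit read from the data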
tim10-1 inh – tim10-1 yeast growth inhibition. AID 463190. S. cerevisiae tim10-1 ts strain growth, BacTiter-Glo, 24 h. inhibition, % at 20 µM. actives 2.2% (n = 330,000);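 active = inhibition of at least 40%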;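 also: mutant grown at 25 °C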
TIM10 inh – growth inhibitors of TIM10 yeast strain; S. cerevisiae TIM10 strain growth, BacTiter-Glo luminescence, 24 h; actives 1.4% (n = 330,000); inhibition, % at 10 µM;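 active = inhibition of 40% or more at the single tested concentration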;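 also: wild-type TIM10 isogenic control strain grown at permissive 25 °C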
NALP3 yeast inh – blocks the NALP3 inflammasome reconstituted in yeast; Yeast reconstituted NLRP3/ASC/caspase-1, beta-gal luminescence, 24 h; inhibition, % at 10 µM; actives 0.39% (n = 330,000);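 active = inhibition of 50% or more; inactive = inhibition below 50%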
tim10-1 conf – tim10-1 yeast growth inhibition, confirmed. AID 463213. actives 56% (n = 7,400). S. cerevisiae tim10-1 ts strain growth, BacTiter-Glo, 24 h. inhibition, % at 20 µM. shares compounds with tim10-1 inh;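 active = inhibition of yeast growth at or above a set limit in either of two repeat tests at 20 µM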;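 also: tim10-1 mutant grown at permissive 25 °C to find synthetic lethal compounds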
Each line names hits and unclear results; the compound was inactive in the other large screens (follow-up assays come after a bar, where shown). Sampled rows, rich in hits. Any-hit rate of the full collection: about 3.7%.

COc1ccc(/C=N/NC(=O)COc2ccccc2-c2ccccc2)cc1	tim10-1 inh 45.0 | tim10-1 conf inactive
C/C(=N\NC(=O)CNc1cccc(C)c1)c1ccc(Br)s1	tim10-1 inh 40 | tim10-1 conf inactive
Cc1cccnc1NC1(C(F)(F)F)N=C2SCCN2C1=O (stereo not given)	none
O=C(Cc1ncc(C(F)(F)F)cc1Cl)N1CCN(c2cccc(Cl)c2)CC1	tim10-1 inh 42.8 | tim10-1 conf inactive
COc1ccc(/C=C2\CCC/C(=C\c3ccc(OC)c(OC)c3OC)C2=O)c(OC)c1OC	tim10-1 inh 41 | tim10-1 conf inactive
Cc1nc([N+](=O)[O-])c(C(=O)OCc2cccc(Br)c2)n1C	tim10-1 inh 43 (no result: PfHsp90 yeast 2) | tim10-1 conf 33
O=C(c1cc(COc2ccc(F)cc2Cl)on1)N1CCCC(OCc2cccnc2)C1 (stereo not given)	tim10-1 inh 44 | tim10-1 conf inactive
COCc1cc(CN2CCCC(C(=O)Nc3ccc(-c4ccco4)cc3)C2)ccc1OC (stereo not given)	none
CCN(c1cccc(C)c1)S(=O)(=O)c1ccc2c(c1)N(C(C)=O)CCS2	none
Cc1nn(-c2ccc(N3CCOCC3)nn2)c(C)c1CCC(=O)NCc1ccccc1F	none
CC(C)c1ccc(OCC(=O)Nc2ccccc2C(=O)N2CCOCC2)cc1	none
O=C(CC1SC(N2CCOCC2)=NC1=O)Nc1ccc(Cl)c(C(F)(F)F)c1 (stereo not given)	none
Clc1ccccc1-c1nn2c(-c3ccccn3)nnc2s1	tim10-1 inh 40 (no result: PfHsp90 yeast 2) | tim10-1 conf 40
Cc1cccc(Nc2nc(N)nc(-c3oc4ccccc4c3C)n2)c1	tim10-1 inh 42 | tim10-1 conf inactive
COc1ccc(C(Nc2ccccn2)c2c(NC(=O)c3ccco3)sc(C)c2C)cc1 (stereo not given)	tim10-1 inh 41 | tim10-1 conf inactive
COc1cccc2c1C(=O)CC1C2CCC2CC(=O)CCC21C (stereo not given)	none
C=C1CC[C@@H]2[C@](C)(CO)[C@H](O)CC[C@@]2(C)[C@@H]1/C=C/C1=CCOC1=O	tim10-1 inh 98 | tim10-1 conf inactive
CC1(C)CC(=O)N(c2cccc(Cl)c2)C(=O)C1	none
O=C(c1cccc(COc2ccc(Cl)cc2Cl)c1)N1CCN(c2ccccn2)CC1	tim10-1 inh 42.2 | tim10-1 conf inactive
CNC(=S)NNC(=O)c1cc(-c2cccnc2)nc2ccccc12	tim10-1 inh 49 | tim10-1 conf 40
CCOC(=O)c1ccc2nc(NC(=O)C(C)C)sc2c1	none
O=C(Nc1ncn[nH]1)c1cc([N+](=O)[O-])ccc1Cl	none
O=C(Nn1c(SCc2ccc(F)cc2)nc2ccsc2c1=O)c1ccccc1	tim10-1 inh 40.2 | tim10-1 conf inactive
O=C(Cc1ccc2c(c1)OCCO2)Nc1cc(C(F)(F)F)ccc1N1CCOCC1	tim10-1 inh 41.3 | tim10-1 conf inactive
COc1ccccc1-c1cc2ccccc2[nH]1	tim10-1 inh 50.6 | tim10-1 conf 32.8
FC(F)(F)c1nnc2c(Sc3ccccn3)nc3ccccc3n12	tim10-1 inh 55 (no result: PfHsp90 yeast 2) | tim10-1 conf 35
Cc1nc2ccccc2c2oc(C(=O)N3CCC(C)CC3)cc12	tim10-1 inh 46 | tim10-1 conf inactive
Cc1cc(NCCCn2ccnc2)n2ncc(-c3ccc(Cl)cc3)c2n1	tim10-1 inh 41 | tim10-1 conf inactive
NC(=O)c1ncn([C@@H]2O[C@H](CNCc3ccc(-c4cc(C(F)(F)F)ccc4Cl)o3)[C@@H](O)[C@H]2O)n1	none (no result: tim23-1 inh, tim10-1 inh, TIM10 inh, NALP3 yeast inh)
c1ccc(-c2cc3c(ccc4nonc43)nn2)cc1	none
CN(C(=O)c1cc2ccccc2cc1O)C1CCCCC1	none
CC(=O)Nc1ccc(-c2csc(N/N=C(/C)c3ccccc3)n2)cc1	none
O=[N+]([O-])c1ccc(N=Nc2ccc(O)cc2O)cc1	tim10-1 inh 59 | tim10-1 conf 44
CC(=O)Nc1sc(NC(=O)c2ccco2)nc1-c1cccs1	none
CC(NC(=S)Nc1ccc(S(=O)(=O)N2CCOCC2)cc1)C1CC2CCC1C2 (stereo not given)	tim10-1 inh 48.8 | tim10-1 conf 42.8
CCCCC[C@H]1CN(Cc2ccc(OC)cc2)C(=O)[C@@H]1CC(=O)NCc1ccccc1	none
Cc1ccccc1CN(CC(=O)Nc1cccc([N+](=O)[O-])c1)S(=O)(=O)c1ccc(Cl)cc1	tim10-1 inh 45 | tim10-1 conf inactive
O=C(c1ccc(S(=O)(=O)Cc2ccccc2Cl)c([N+](=O)[O-])c1)N1CCN(c2ccccn2)CC1	tim10-1 inh 52.2 | tim10-1 conf 38.6
COc1cc(C(=O)OCCc2cc3ccccc3c(=O)o2)cc(OC)c1OC	none
COc1ccccc1NC(=S)N(Cc1ccccn1)Cc1ccccc1Cl	none
CNc1ccccc1C(C)(C)c1cc(-c2cccc(Br)c2)no1	none
O=C(OCc1nnc(-c2ccc([N+](=O)[O-])cc2)o1)c1ccc(F)c(S(=O)(=O)N2CCOCC2)c1	none (no result: PfHsp90 yeast 2)
Nc1nccnc1C(=O)OCC(=O)C12CC3CC(CC(C3)C1)C2	none
Cn1cccc1C(=O)NC(=O)COC(=O)c1ccc(S(C)(=O)=O)cc1	none
Cc1cc(=O)n(-c2ccc3ccccc3n2)[nH]1	tim10-1 inh 54 | tim10-1 conf inactive
Cc1onc(-c2ccccc2Cl)c1C(=O)OCC(=O)N1CCN(c2ccccc2)CC1	none
O=C1c2ccccc2C(=O)N1CCc1nc2ccccc2c(=O)n1-c1ccccn1	tim10-1 inh 48.7 | tim10-1 conf inactive
CCN1C=C(C(C)=O)C(=O)CC1	none (no result: tim23-1 inh, tim10-1 inh, TIM10 inh, NALP3 yeast inh)
CC(C)(C)OC(=O)N1CCC[C@H]1C(=O)Nc1ccc(C#N)cc1	none
O=C1CC(SCc2nc3ccccc3[nH]2)C(=O)N1c1ccc(F)c(Cl)c1 (stereo not given)	tim10-1 inh 54 | tim10-1 conf 42
Cc1cc(NC(=O)C(C)SCC(=O)N(Cc2ccccc2)c2ccccc2)no1 (stereo not given)	none
CC(OC(=O)CN1C(=O)NC2(CCCC2)C1=O)C(=O)Nc1cccc(Cl)c1 (stereo not given)	none
Nc1sc(-c2ccccc2)c(Cc2ccccc2)c1C(=O)O	tim10-1 inh 53.2 | tim10-1 conf 34.8
O=C(NCc1ccccc1)c1nc(-c2cccs2)no1	tim10-1 inh 40 | tim10-1 conf 38
CCCC(=O)Nc1cc(-c2nnc(OC)c3ccccc23)ccc1N1CCCCC1	tim10-1 inh 48.8 (no result: PfHsp90 yeast 2) | tim10-1 conf inactive
C#CCN(C)CC/C=C1\c2ccccc2CSc2ccccc21	tim10-1 inh 44 | tim10-1 conf inactive
Cc1ccc(-c2csc(N(CCO)CCCn3c(C(F)(F)F)nc4ccccc43)n2)cc1	tim10-1 inh 44 | tim10-1 conf inactive
CCNC(=S)NNC(=O)c1cc(-c2ccccc2C)nc2ccccc12	tim10-1 inh 46.1 | tim10-1 conf 46.3
